Hit rate of the full screen: of about 5,500 compounds, about 2,000 (36%) were called active. Inconclusive results (about 18%) are left out. Cut-off read from the data, not from the text of the source: active = normalized growth mostly below about 0.91 (no sharp cut-off); inconclusive = no clear call, values can overlap the other calls; inactive = mostly above about 0.92. The list shows a part of the results.
Assay: chemical genetic growth profiling, strain panel (AID 1159580);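 note: tested at 20 µM; growth read once vehicle control cultures reached saturation at 30 °C; 1 = growth at the plate median or of vehicle wells; lower values mean less growth of the strain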
Settings: growth OD

Measured: normalized growth

NCCCC[C@H](N[C@@H](CCc1ccccc1)C(=O)O)C(=O)N1CCC[C@H]1C(=O)O
inactive: S. cerevisiae deletion strains, locus YKL009W, strain mrt4, stronger effect = lower value 0.973 | S. cerevisiae deletion strains, locus YKL068W, stronger effect = lower value 0.99 | S. cerevisiae deletion strains, locus YKL085W, strain MDH1 (second series), stronger effect = lower value 0.993 | S. cerevisiae deletion strains, locus YKL085W, strain MDH1, stronger effect = lower value 0.993 | S. cerevisiae deletion strains, locus YKL160W, strain elf1, stronger effect = lower value 0.999 | S. cerevisiae deletion strains, locus YKL190W, strain CNB1, stronger effect = lower value 0.981 | S. cerevisiae deletion strains, locus YKR001C, strain vps1, stronger effect = lower value 1.01 | S. cerevisiae deletion strains, locus YKR026C, strain gcn3, stronger effect = lower value 1.04 | S. cerevisiae deletion strains, locus YKR091W, strain srl3, stronger effect = lower value 1.01 | S. cerevisiae deletion strains, locus YLL001W, strain dnm1, stronger effect = lower value 1 | S. cerevisiae deletion strains, locus YLL026W, stronger effect = lower value 0.994 | S. cerevisiae deletion strains, locus YLL041C, strain sdh2, stronger effect = lower value 0.97 | S. cerevisiae deletion strains, locus YLR027C, strain aat2, stronger effect = lower value 0.998 | S. cerevisiae deletion strains, locus YLR039C, strain RIC1, stronger effect = lower value 0.985 | S. cerevisiae deletion strains, locus YLR058C, strain SHM2, stronger effect = lower value 0.984 | S. cerevisiae deletion strains, locus YLR102C, strain apc9, stronger effect = lower value 0.996 | S. cerevisiae deletion strains, locus YLR113W, strain HOG1, stronger effect = lower value 1.01 | S. cerevisiae deletion strains, locus YLR221C, strain rsa3, stronger effect = lower value 0.981 | S. cerevisiae deletion strains, locus YLR258W, strain gsy2, stronger effect = lower value 1.01 | S. cerevisiae deletion strains, locus YLR262C, strain YPT6 (second series), stronger effect = lower value 1.01 | S. cerevisiae deletion strains, locus YLR262C, strain YPT6, stronger effect = lower value 0.94 | S. cerevisiae deletion strains, locus YLR268W, strain sec22, stronger effect = lower value 1 | S. cerevisiae deletion strains, locus YLR320W, strain mms22, stronger effect = lower value 1.03 | S. cerevisiae deletion strains, locus YLR330W, strain CHS5, stronger effect = lower value 0.994 | S. cerevisiae deletion strains, locus YLR342W, strain FKS1 (second series), stronger effect = lower value 1.05 | S. cerevisiae deletion strains, locus YLR342W, strain FKS1, stronger effect = lower value 1 | S. cerevisiae deletion strains, locus YLR357W, strain rsc2, stronger effect = lower value 1.04 | S. cerevisiae deletion strains, locus YLR370C, strain arc18, stronger effect = lower value 0.971 | S. cerevisiae deletion strains, locus YLR371W, strain rom2, stronger effect = lower value 1 | S. cerevisiae deletion strains, locus YLR384C, strain iki3, stronger effect = lower value 0.978 | S. cerevisiae deletion strains, locus YLR418C, strain cdc73, stronger effect = lower value 1 | S. cerevisiae deletion strains, locus YML016C, strain PPZ1, stronger effect = lower value 0.992 | S. cerevisiae deletion strains, locus YML032C, strain rad52, stronger effect = lower value 0.999 | S. cerevisiae deletion strains, locus YML120C, strain ndi1, stronger effect = lower value 0.976 | S. cerevisiae deletion strains, locus YML124C, strain tub3, stronger effect = lower value 0.995 | S. cerevisiae deletion strains, locus YMR058W, strain fet3, stronger effect = lower value 1.02 | S. cerevisiae deletion strains, locus YMR078C, strain ctf18, stronger effect = lower value 0.998 | S. cerevisiae deletion strains, locus YMR125W, strain sto1, stronger effect = lower value 1.04 | S. cerevisiae deletion strains, locus YMR129W, stronger effect = lower value 0.964 | S. cerevisiae deletion strains, locus YMR205C, strain PFK2, stronger effect = lower value 0.984 | S. cerevisiae deletion strains, locus YMR223W, strain ubp8, stronger effect = lower value 0.983 | S. cerevisiae deletion strains, locus YMR231W, strain pep5, stronger effect = lower value 1.02 | S. cerevisiae deletion strains, locus YMR307W, strain GAS1, stronger effect = lower value 1.05 | S. cerevisiae deletion strains, locus YNL067W, strain RPL9B, stronger effect = lower value 0.964 | S. cerevisiae deletion strains, locus YNL071W, strain lat1, stronger effect = lower value 1.02 | S. cerevisiae deletion strains, locus YNL128W, strain TEP1, stronger effect = lower value 0.989 | S. cerevisiae deletion strains, locus YNL153C, strain GIM3, stronger effect = lower value 0.955 | S. cerevisiae deletion strains, locus YNL183C, strain NPR1, stronger effect = lower value 0.96 | S. cerevisiae deletion strains, locus YNL209W, strain ssb2, stronger effect = lower value 1.01 | S. cerevisiae deletion strains, locus YNL233W, strain BNI4, stronger effect = lower value 0.975 | S. cerevisiae deletion strains, locus YNL248C, strain rpa49, stronger effect = lower value 1.01 | S. cerevisiae deletion strains, locus YNL250W, strain rad50, stronger effect = lower value 0.982 | S. cerevisiae deletion strains, locus YNL271C, strain bni1, stronger effect = lower value 0.997 | S. cerevisiae deletion strains, locus YNL298W, strain CLA4, stronger effect = lower value 0.993 | S. cerevisiae deletion strains, locus YNL307C, strain MCK1, stronger effect = lower value 1.01 | S. cerevisiae deletion strains, locus YNL322C, strain KRE1 (second series), stronger effect = lower value 1.02 | S. cerevisiae deletion strains, locus YNL322C, strain KRE1, stronger effect = lower value 0.993 | S. cerevisiae deletion strains, locus YNR049C, strain mso1, stronger effect = lower value 0.964 | S. cerevisiae deletion strains, locus YNR052C, strain pop2, stronger effect = lower value 1.01 | S. cerevisiae deletion strains, locus YOL006C, strain TOP1, stronger effect = lower value 0.922 | S. cerevisiae deletion strains, locus YOL012C, strain htz1 1.17 | S. cerevisiae deletion strains, locus YOL147C, strain pex11, stronger effect = lower value 0.988 | S. cerevisiae deletion strains, locus YOR001W, strain rrp6, stronger effect = lower value 0.967 | S. cerevisiae deletion strains, locus YOR061W, strain CKA2, stronger effect = lower value 0.956 | S. cerevisiae deletion strains, locus YOR069W, strain VPS5, stronger effect = lower value 0.998 | S. cerevisiae deletion strains, locus YOR070C, strain gyp1, stronger effect = lower value 0.941 | S. cerevisiae deletion strains, locus YOR080W, strain dia2, stronger effect = lower value 0.992 | S. cerevisiae deletion strains, locus YOR083W, strain WHI5, stronger effect = lower value 1.01 | S. cerevisiae deletion strains, locus YOR106W, strain vam3, stronger effect = lower value 1 | S. cerevisiae deletion strains, locus YOR136W, strain idh2, stronger effect = lower value 0.994 | S. cerevisiae deletion strains, locus YOR144C, strain elg1, stronger effect = lower value 0.998 | S. cerevisiae deletion strains, locus YOR184W, strain ser1, stronger effect = lower value 1 | S. cerevisiae deletion strains, locus YOR231W, strain MKK1, stronger effect = lower value 1.04 | S. cerevisiae deletion strains, locus YOR265W, strain rbl2, stronger effect = lower value 0.987 | S. cerevisiae deletion strains, locus YOR270C, strain vph1, stronger effect = lower value 1.04 | S. cerevisiae deletion strains, locus YOR290C, strain snf2, stronger effect = lower value 1.02 | S. cerevisiae deletion strains, locus YOR316C, strain cot1, stronger effect = lower value 1 | S. cerevisiae deletion strains, locus YPL051W, strain arl3, stronger effect = lower value 1.01 | S. cerevisiae deletion strains, locus YPL078C, strain atp4, stronger effect = lower value 1.02 | S. cerevisiae deletion strains, locus YPL106C, strain sse1, stronger effect = lower value 0.949 | S. cerevisiae deletion strains, locus YPL240C, strain hsp82, stronger effect = lower value 0.986 | S. cerevisiae deletion strains, locus YPL256C, strain CLN2, stronger effect = lower value 1.02 | S. cerevisiae deletion strains, locus YPR119W, strain clb2, stronger effect = lower value 0.994 | S. cerevisiae deletion strains, locus YPR141C, strain kar3, stronger effect = lower value 0.985 | S. cerevisiae deletion strains, locus YPR163C, strain tif3, stronger effect = lower value 0.988 | S. cerevisiae deletion strains, locus YPR167C, strain met16, stronger effect = lower value 0.999 | S. cerevisiae deletion strains, strain wtn01, stronger effect = lower value 0.998 | S. cerevisiae strains, strain wild type, stronger effect = lower value 0.982

— PubChem BioAssay AID1159580 (chemical genetic matrix, 2015)
